A short description of assay [1]: antimalarial activity against Dd2 strain (AID 2302;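 active means growth inhibition above 50% at the single 2 µM test dose, taken to imply half-maximal potency below 2 µM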;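 further: 0% = DMSO untreated growth and 100% = chloroquine plus artemisinin killed control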). As to conditions: P. falciparum Dd2 in RBCs, LDH growth readout, 72 h; at 2 µM; hits give high values.
Assay [2] has as its target L-lactate dehydrogenase (Plasmodium falciparum (isolate CDC / Honduras)) (UniProt Q27743). The assay is described as follows: PfLDH activity inhibition – cell lysate, 3D7 strain, counter-screen for P. falciparum growth inhibition project (AID 2304).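 Further: 0% = vehicle and 100% = reference inhibitor.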 To be noted: P. falciparum 3D7 crude extract, LDH APAD/NBT absorbance; at 2 µM; hits give high values.
The nature of assay [3]: inhibition of 3D7 malaria parasite growth – strain 3D7 (AID 2306).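 Further: 0% = DMSO wells and 100% = chloroquine plus artemisinin control wells.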 As to conditions: P. falciparum 3D7 erythrocytic growth, LDH absorbance, 72 h; at 2 µM; hits give high values.
The target of assay [4] is Calcium-dependent protein kinase 1 (Plasmodium falciparum (isolate 3D7)) (UniProt P62344). The assay is described as follows: PfCDPK1 kinase inhibitors, biochemical, TCAMS library (AID 1159585; cut-off not given, nearly all actives have IC50 up to about 0.98 µM;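 further: inhibitors leave more ATP so luminescence rises with inhibition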). To be noted: recombinant PfCDPK1, Kinase-Glo ATP depletion luminescence.
Chain of Calcium-dependent protein kinase 1 (Plasmodium falciparum (isolate 3D7)) (P62344 whole entry, looked up): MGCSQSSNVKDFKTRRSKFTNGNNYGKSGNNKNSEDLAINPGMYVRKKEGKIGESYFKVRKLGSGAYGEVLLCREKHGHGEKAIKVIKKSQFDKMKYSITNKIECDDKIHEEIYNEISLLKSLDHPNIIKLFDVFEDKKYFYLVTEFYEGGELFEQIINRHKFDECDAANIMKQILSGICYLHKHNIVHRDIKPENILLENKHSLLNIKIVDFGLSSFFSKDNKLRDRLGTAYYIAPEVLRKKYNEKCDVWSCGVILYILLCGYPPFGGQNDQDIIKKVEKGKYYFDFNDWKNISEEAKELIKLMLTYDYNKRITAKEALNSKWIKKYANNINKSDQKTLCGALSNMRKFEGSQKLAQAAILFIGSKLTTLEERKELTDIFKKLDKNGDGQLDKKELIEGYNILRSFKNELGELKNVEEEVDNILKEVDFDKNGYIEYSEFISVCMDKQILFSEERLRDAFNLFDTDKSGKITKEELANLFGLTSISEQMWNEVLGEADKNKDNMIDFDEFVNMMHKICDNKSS
The target of assay [5] is Plasmodium falciparum protein kinase 6 (PK6, PF3D7_1337100) (UniProt Q8IDW1). The assay is described as follows: PfPK6 kinase inhibitors, biochemical, TCAMS library (AID 1159586). To be noted: recombinant PfPK6, Kinase-Glo ATP depletion luminescence.
Chain of Plasmodium falciparum protein kinase 6 (PK6, PF3D7_1337100) (Q8IDW1 1-305): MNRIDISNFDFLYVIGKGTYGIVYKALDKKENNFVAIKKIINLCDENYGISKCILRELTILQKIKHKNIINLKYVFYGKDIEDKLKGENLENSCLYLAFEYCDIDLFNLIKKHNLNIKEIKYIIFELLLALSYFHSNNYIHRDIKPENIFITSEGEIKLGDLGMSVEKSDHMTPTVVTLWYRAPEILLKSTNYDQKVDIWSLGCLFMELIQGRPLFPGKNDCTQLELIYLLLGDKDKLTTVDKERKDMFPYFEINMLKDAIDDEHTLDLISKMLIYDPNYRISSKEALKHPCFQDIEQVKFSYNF
Assay [6] deals with Protein kinase 7 (PK7), Plasmodium falciparum 3D7 (PF3D7_0213400) (UniProt Q7YTF7). The assay is described as follows: inhibition of Plasmodium PK7 catalytic activity – biochemical, TCAMS antimalarial set, Kinase-Glo luminescence (AID 1159587). To be noted: recombinant PfPK7, Kinase-Glo ATP depletion luminescence.
Chain of Protein kinase 7 (PK7), Plasmodium falciparum 3D7 (PF3D7_0213400) (Q7YTF7 1-343): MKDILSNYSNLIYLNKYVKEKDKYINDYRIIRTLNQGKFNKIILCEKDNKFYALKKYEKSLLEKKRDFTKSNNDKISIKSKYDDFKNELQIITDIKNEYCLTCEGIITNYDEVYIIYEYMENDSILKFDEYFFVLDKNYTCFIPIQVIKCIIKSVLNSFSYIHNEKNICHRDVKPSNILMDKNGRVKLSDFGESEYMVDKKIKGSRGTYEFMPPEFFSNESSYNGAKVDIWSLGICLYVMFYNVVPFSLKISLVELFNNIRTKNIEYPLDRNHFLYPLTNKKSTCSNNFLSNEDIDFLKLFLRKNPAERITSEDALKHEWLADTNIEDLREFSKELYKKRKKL
The target in assay [7] is Calcium-dependent protein kinase 4 (Plasmodium falciparum (isolate 3D7)) (UniProt Q8IBS5). The assay is described as follows: PfCDPK4 kinase inhibitors, biochemical, TCAMS library (AID 1159588; cut-off not given, nearly all actives have IC50 up to about 0.91 µM). To be noted: recombinant PfCDPK4, Kinase-Glo ATP depletion luminescence.
Chain of Calcium-dependent protein kinase 4 (Plasmodium falciparum (isolate 3D7)) (Q8IBS5 whole entry, looked up): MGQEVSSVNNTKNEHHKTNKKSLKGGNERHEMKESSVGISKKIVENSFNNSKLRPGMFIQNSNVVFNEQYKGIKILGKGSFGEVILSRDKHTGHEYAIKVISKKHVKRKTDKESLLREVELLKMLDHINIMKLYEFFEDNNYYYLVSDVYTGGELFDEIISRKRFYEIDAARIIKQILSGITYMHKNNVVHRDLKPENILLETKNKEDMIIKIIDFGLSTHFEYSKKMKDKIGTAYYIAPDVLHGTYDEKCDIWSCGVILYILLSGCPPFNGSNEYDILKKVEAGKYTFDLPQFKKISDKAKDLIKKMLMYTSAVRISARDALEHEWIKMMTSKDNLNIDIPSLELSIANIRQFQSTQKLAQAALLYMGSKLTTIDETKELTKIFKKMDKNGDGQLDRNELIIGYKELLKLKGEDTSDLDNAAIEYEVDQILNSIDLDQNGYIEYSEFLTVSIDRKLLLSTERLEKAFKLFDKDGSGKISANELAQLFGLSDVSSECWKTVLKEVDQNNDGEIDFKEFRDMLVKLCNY

The values below come from PubChem BioAssay.

A number with no mark means an inactive call. For some of these results: Results with a measured potency or affinity are listed apart. Active and inactive are the calls of the source. Unless noted, how the calls were made is not given here.

Chain of L-lactate dehydrogenase (Plasmodium falciparum (isolate CDC / Honduras)) (Q27743 whole entry, looked up): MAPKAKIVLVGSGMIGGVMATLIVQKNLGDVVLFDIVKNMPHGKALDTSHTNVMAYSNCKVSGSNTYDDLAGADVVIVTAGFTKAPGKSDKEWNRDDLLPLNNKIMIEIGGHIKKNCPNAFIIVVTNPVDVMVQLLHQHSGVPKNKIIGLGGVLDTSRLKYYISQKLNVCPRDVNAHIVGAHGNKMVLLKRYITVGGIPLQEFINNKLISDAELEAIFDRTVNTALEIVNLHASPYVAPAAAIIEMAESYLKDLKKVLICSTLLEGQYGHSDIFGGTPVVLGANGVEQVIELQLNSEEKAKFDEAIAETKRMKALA

Regarding `N=C(N)c1ccc2[nH]c(-c3cc4cc(C(=N)N)ccc4o3)cc2c1`, the growth inhibition in assay [1] was 87% (active); in assay [3], 94% (active). Further, in assay [2], the inhibition is 5%. The result in assay [4], in assay [5], in assay [6] and in assay [7] was inactive.
As to `Cc1[nH]c(C)c(-c2ccc(Oc3ccc(Cl)cc3)cc2)c(=O)c1Cl`, the growth inhibition in assay [1] was 16%; in assay [3], 91% (active). In addition, the inhibition in assay [2] was -3%. In addition, the result in assay [4], in assay [5], in assay [6] and in assay [7] was inactive.
`Cc1cc2c3c(N)nc(N)nc3ccc2n1C`: the figures for the growth inhibition in assay [1] and in assay [3] were -2% and 95% (active), respectively. Further, the inhibition in assay [2] is -5%. Also, the outcome in assay [4], in assay [5], in assay [6] and in assay [7] was inactive.
With `Cc1[nH]c(C)c(-c2ccc(Sc3ccc(Cl)cc3)cc2)c(=O)c1Br`, the growth inhibition in assay [1] was 97% (active); in assay [3], 98% (active). Also, in assay [2], the inhibition is 0%. Besides, the result in assay [4], in assay [5], in assay [6] and in assay [7] was inactive.
As to `Cc1[nH]c(C)c(-c2ccc(Oc3cccc(OC(F)(F)F)c3)cc2)c(=O)c1Br`, the growth inhibition was 96% (active) in assay [1] and 100% (active) in assay [3]. In addition, the inhibition in assay [2] is -7%. The result in assay [4], in assay [5], in assay [6] and in assay [7] was inactive.
For the molecule `FC(F)(F)c1ccc2c(NCCCNc3ccnc4cc(C(F)(F)F)ccc34)ccnc2c1`, the results for the growth inhibition in assay [1] and in assay [3] were 101% (active) and 100% (active), respectively. Also, the inhibition in assay [2] was 3%. Further, the result in assay [4], in assay [5], in assay [6] and in assay [7] was inactive.
Take `Cc1[nH]c(C)c(-c2ccc(Oc3ccc(Cl)cc3)cc2)c(=O)c1C`: the growth inhibition in assay [1] was 95% (active); in assay [3] it was 96% (active). In assay [2], the inhibition is -8%. Also, the outcome in assay [4], in assay [5], in assay [6] and in assay [7] was inactive.
Regarding `CC(C)c1ccc(Cn2cc(-c3ccncc3)c3cc(OCc4ccccc4)ccc32)cc1`, the growth inhibition in assay [1] was 88% (active); in assay [3], 99% (active). The inhibition in assay [2] was -1%. The outcome in assay [4], in assay [5], in assay [6] and in assay [7] was inactive.
`Cc1nc(NCc2ccccc2)cc(Nc2cc(NCc3ccccc3)nc(C)n2)n1`: the figures for the growth inhibition in assay [1] and in assay [3] were 32% and 90% (active), respectively. For the same molecule, in assay [2], the inhibition was 8%. Moreover, the outcome in assay [4], in assay [5], in assay [6] and in assay [7] was inactive.
In the case of `CC(=NNC(=S)NCc1ccco1)c1ccccn1`, the growth inhibition in assay [1] was 100% (active); in assay [3], 99% (active). Also, the inhibition in assay [2] was -6%. Further, the outcome in assay [4], in assay [5], in assay [6] and in assay [7] was inactive.
On to `Nc1nnc(-c2ccc(Cl)c(Br)c2)c(N)n1`, for which the growth inhibition in assay [1] is -3%; in assay [3] it was 86% (active). Further, the inhibition in assay [2] is -3%. Moreover, the result in assay [4], in assay [5], in assay [6] and in assay [7] was inactive.
`CCOc1cc(OCC)c2ccccc2c1CNCCCCCCNCc1c(OCC)cc(OCC)c2ccccc12`: the results for the growth inhibition in assay [1] and in assay [3] were 89% (active) and 101% (active), respectively. Also, in assay [2], the inhibition is 2%. Further, the outcome in assay [4], in assay [5], in assay [6] and in assay [7] was inactive.
On to `CC(C)C(=O)Nc1c(F)cc(F)cc1CCc1ccc(O)cc1`, for which the growth inhibition in assay [1] is 91% (active); in assay [3], 90% (active). Moreover, the inhibition in assay [2] is 2%. Further, the result in assay [4], in assay [5], in assay [6] and in assay [7] was inactive.
Consider `CCC1=C(C[C@H]2NCCc3cc(OC)c(OC)cc32)C[C@H]2c3cc(OC)c(OC)cc3CCN2C1`, for which the values for the growth inhibition in assay [1] and in assay [3] were 100% (active) and 102% (active), respectively. Besides, the inhibition in assay [2] was -2%. Further, the outcome in assay [4], in assay [5], in assay [6] and in assay [7] was inactive.
As to `CN(Cc1cnc2nc(N)nc(N)c2n1)c1ccc(C(=O)N[C@H](CCC(=O)OC(C)(C)C)C(=O)N[C@@H](CCC(=O)OC(C)(C)C)C(=O)OC(C)(C)C)cc1`, the growth inhibition in assay [1] is 1%; in assay [3] it was 85% (active). The inhibition in assay [2] is -6%. Also, the result in assay [4], in assay [5], in assay [6] and in assay [7] was inactive.
In the case of `CCCCCCCCCC(=O)NCC1CC(Br)=NO1` (centres undefined), the growth inhibition is 42% in assay [1] and 87% (active) in assay [3]. Moreover, the inhibition in assay [2] is -7%. The result in assay [4], in assay [5], in assay [6] and in assay [7] was inactive.
On to `Cc1[nH]c(C)c(-c2ccc(Oc3ccccc3)cc2)c(=O)c1Br`, for which the growth inhibition was 97% (active) in assay [1] and 96% (active) in assay [3]. Moreover, the inhibition in assay [2] was 1%. Moreover, the result in assay [4], in assay [5], in assay [6] and in assay [7] was inactive.
For the molecule `CCc1cccc(-c2cc(=N)n(C)c3nc(N)[nH]c(=O)c23)c1`, the values for the growth inhibition in assay [1] and in assay [3] were 28% and 85% (active), respectively. In addition, in assay [2], the inhibition is 3%. In addition, the outcome in assay [4], in assay [5], in assay [6] and in assay [7] was inactive.
As to `Cc1nc(N)nc(N)c1-c1cc(Cl)c(Cl)c(Cl)c1`, the results for the growth inhibition in assay [1] and in assay [3] were 0% and 97% (active), respectively. The inhibition in assay [2] was 2%. Also, the result in assay [4], in assay [5], in assay [6] and in assay [7] was inactive.
As for `CCCCSc1ccc(CNCCCCCCNCc2ccc(SCCCC)c3ccccc23)c2ccccc12`, the growth inhibition in assay [1] was 48%; in assay [3], 94% (active). In assay [2], the inhibition is 0%. The outcome in assay [4], in assay [5], in assay [6] and in assay [7] was inactive.
Consider `Cc1cc(=O)c(-c2ccc(S(=O)(=O)c3ccc(Cl)cc3)cc2)c(C)[nH]1`, for which the growth inhibition in assay [1] is 80% (active); in assay [3], 92% (active). Further, the inhibition in assay [2] is 4%. In addition, the result in assay [4], in assay [5], in assay [6] and in assay [7] was inactive.
In the case of `CCn1c(O)c(N=NC(=S)N2CCCC2)c2ccccc21`, the growth inhibition in assay [1] was 9%; in assay [3] it was 91% (active). Further, the inhibition in assay [2] is 4%. Besides, the outcome in assay [4], in assay [5], in assay [6] and in assay [7] was inactive.
